# Measured values taken from PubChem BioAssay (Tox21).
# Activity calls are given as the source filed them. The call rests on the fitted dose curve.
# Molecular target: Acetylcholinesterase (Homo sapiens) (UniProt P22303)
# Assay: Acetylcholinesterase (AChE) small molecule antagonists: enzyme-based qHTS assay with human liver microsomes (AID 1347399); further: nearly all actives have a fitted effect of over 60% in size
# Settings: Potency: qHTS inhibition; outcome: qHTS inhibition; series mostly up to 115 µM; activity change, negative = inhibition: at the top concentration
# Outline: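 Recombinant human AChE (50 mU/mL in the enzyme mix) and human liver microsomes (0.25 mg/mL final) were preincubated with compound and NADPH (0.25 mg/mL final) for 30 min at 37 C. Acetylthiocholine/DTNB was then added; thiocholine was read colorimetrically after 10 min at room temperature.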
# On the % scale 0 is the no-effect control and ±100 the full control effect.
# Chain of Acetylcholinesterase (Homo sapiens) (P22303 whole entry, looked up): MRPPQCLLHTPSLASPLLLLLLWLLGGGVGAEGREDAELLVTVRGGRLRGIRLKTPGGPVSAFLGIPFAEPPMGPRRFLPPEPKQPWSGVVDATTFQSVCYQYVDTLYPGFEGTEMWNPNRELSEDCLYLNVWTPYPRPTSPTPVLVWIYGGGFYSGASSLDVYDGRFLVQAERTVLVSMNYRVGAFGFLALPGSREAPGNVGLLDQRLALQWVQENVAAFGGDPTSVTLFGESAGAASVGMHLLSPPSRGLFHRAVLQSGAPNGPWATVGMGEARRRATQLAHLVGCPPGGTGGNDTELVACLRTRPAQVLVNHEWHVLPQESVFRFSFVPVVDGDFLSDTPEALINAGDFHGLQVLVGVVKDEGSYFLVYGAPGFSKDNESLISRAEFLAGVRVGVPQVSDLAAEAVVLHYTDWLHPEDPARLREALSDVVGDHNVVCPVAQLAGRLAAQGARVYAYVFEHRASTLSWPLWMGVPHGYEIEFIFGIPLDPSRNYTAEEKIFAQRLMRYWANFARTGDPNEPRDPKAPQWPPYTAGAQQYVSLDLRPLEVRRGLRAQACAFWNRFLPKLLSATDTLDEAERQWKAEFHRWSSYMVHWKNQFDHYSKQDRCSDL
SMILES,"activity change, negative = inhibition",outcome
O=C(O)COc1ccc2ccccc2c1,-2.16% (inactive),
COc1cc(OC)c2ccc(=O)oc2c1,-0.583% (inactive),
CCCCCCCCCCC=O,0.511% (inactive),
N#Cc1ccc(C2CCCc3cncn32)cc1 (stereo not given),0.659% [at 53 µM] (inactive),
O=C(O)Cc1ccc(CCNS(=O)(=O)c2ccc(Cl)cc2)cc1,33.3% [at 53 µM] (inactive),
NCCCN1CCOCC1,0.764% (inactive),
CCCCC(CC)C(=O)OC(C)C (stereo not given),0.764% (inactive),
CCCc1ccc(N)cc1,-1.04% (inactive),
CO[Si](CCCNCCC[Si](OC)(OC)OC)(OC)OC,0.682% (inactive),
O=C(O)[C@@H]1[C@H]2C[C@H]3c4[nH]c5ccccc5c4CCN3C[C@@H]2CC[C@@H]1O,-1.18% [at 53 µM] (inactive),
CN(C)CCCOc1nn(Cc2ccccc2)c2ccccc12,-0.602% [at 53 µM] (inactive),
C=C(C)c1ccccc1,-0.337% (inactive),
C=C(C)C(=O)OCC,0.149% (inactive),
Nc1ccccc1O,0.669% (inactive),
O=C1OC(CN2CCOCC2)CN1/N=C/c1ccc([N+](=O)[O-])o1 (stereo not given),0.504% [at 53 µM] (inactive),
O=C(O)c1ccc(O)c(O)c1,0% (inactive),
Cc1onc(-c2c(Cl)cccc2Cl)c1C(=O)N[C@@H]1C(=O)N2[C@@H]1SC(C)(C)[C@@H]2C(=O)O,-0.591% [at 53 µM] (inactive),
CCOC(=O)CC(C)O (stereo not given),-0.323% (inactive),
Cc1ccnc(N)c1,-2.28% (inactive),
Cc1cccc(N(C)C)c1,-2.11% (inactive),

SMILES,"activity change, negative = inhibition",outcome
CC/C=C\CCCCO,0.366% (inactive),
C/C(=C\C(C)CC(C)CC(C)C)C1CC(=O)OC1=O (stereo not given),-0.304% (inactive),
CC(=O)OCC(=O)[C@@]12OC(C)(C)O[C@@H]1C[C@H]1[C@@H]3C[C@H](F)C4=CC(=O)C=C[C@]4(C)[C@@]3(F)[C@@H](O)C[C@@]12C,1.01% [at 53 µM] (inactive),
CC(=O)NO,-0.885% [at 53 µM] (inactive),
CN1CCCN=C1COC(=O)C(O)(c1ccccc1)C1CCCCC1 (stereo not given),-1.6% [at 53 µM] (inactive),
CC12CCC(C(=O)C1=O)C2(C)C (stereo not given),-0.17% (inactive),
O=C1CCCCCCCCCCC(=O)OCCO1,-0.0104% (inactive),
CC(C)(C)c1ccc(-c2ccc(C(C)(C)C)cc2)cc1,0.97% (inactive),
CCCCC(CC)COC(=O)c1ccccc1O (stereo not given),0.167% [at 53 µM] (inactive),
CCC1(C)NC(=O)NC1=O (stereo not given),0.917% (inactive),
CN1CCCC1,-1.07% (inactive),
CCC(=O)C(=O)CC,-1.79% (inactive),
CCOc1ccccc1O[C@H](c1ccccc1)[C@H]1CNCCO1,,inactive
CC(C)(C)c1ccc(N)cc1,1.42% (inactive),
COc1ccccc1OCC(O)CN1CCN(CC(=O)Nc2c(C)cccc2C)CC1 (stereo not given),-0.756% [at 53 µM] (inactive),
O=C1NC(=O)c2cc([N+](=O)[O-])ccc21,-1.86% (inactive),
CC(=N\O)/C(C)=N/O,-4.74% (inactive),
C1=CCC2CC=CC2C1 (stereo not given),3.01% (inactive),
Nc1nnc(-c2ccc([N+](=O)[O-])o2)o1,12.5% (inactive),
CC(C)(C)c1ccccc1,-0.312% (inactive),
